# About 83,000 compounds went through this panel and 20% of them were active in at least one assay; those are over-represented in the sample as a whole.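 Cell lines were cultured in 96-well plates, exposed to a single compound concentration, and assessed for percent growth 48 hours later.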 Unmarked numbers belong to inactive results. Active and inactive are the calls of the source. How the source made its calls: active means growth percent below 10; inactive means the rest.
# Tests used:
# Experiment in all cases: NCI-60 one-dose screen, 48 h (100 = growth as untreated, 0 = no growth, -100 = all killed)
# Conditions in all cases: 10 µM unless noted
# NCI-H23 lung = test system: NCI-H23 lung
# NCI-H226 lung = test system: NCI-H226 lung
# NCI-H322M lung = test system: NCI-H322M lung
# HOP-62 NSCLC = test system: HOP-62 NSCLC
# NCI-H460 lung = test system: NCI-H460 lung
# HOP-92 NSCLC = test system: HOP-92 NSCLC
# NCI-H522 lung = test system: NCI-H522 lung
# A549/ATCC NSCLC = test system: A549/ATCC NSCLC
# 786-0 renal = test system: 786-0 renal
# COLO 205 colon = test system: COLO 205 colon
SMILES,growth (NCI-H23 lung),growth (NCI-H226 lung),growth (NCI-H322M lung),growth (HOP-62 NSCLC),growth (NCI-H460 lung),growth (HOP-92 NSCLC),growth (NCI-H522 lung),growth (A549/ATCC NSCLC),growth (786-0 renal),growth (COLO 205 colon)
CC1(C)N=C(N)N=C(N)N1c1ccc(F)c(C(F)(F)F)c1,29.4%,54.1%,51.9%,21.7%,21.6%,45.4%,-8.07% (active),9.86% (active),-4.42% (active),79.8%
Cc1cccc(NCS(=O)(=O)O)c1,99.5%,97.1%,106%,92.4%,105%,99.4%,90.9%,75%,103%,103%
N#Cc1c2c(c(N)[nH]c1=O)C(=O)NC2(O)c1ccccc1 (stereo not given),98.8%,99.2%,103%,104%,118%,114%,85.1%,97.1%,104%,107%
O=[N+]([O-])c1ccccc1NC1c2ccccc2Oc2ccccc21,79.1%,78%,74.6%,70%,15.1%,48.4%,26.3%,44.9%,94.5%,69.3%
COc1ccc(-c2nnc(SCC(=O)Nc3ccc(C(=O)/C=C/c4ccccc4)cc3)o2)cc1OC,88%,89%,90.8%,119%,103%,105%,91.4%,97.7%,101%,113%
COc1ccc(Cn2cc(COc3ccc4c5ccnc(C)c5n(CCCc5ccccc5)c4c3)nn2)cc1,85.6%,99.4%,79.5%,90.7%,62.6%,83.3%,64.4%,75.3%,80.4%,69.2%
O=C(O)c1ccc2nc(-c3ccc(OCCCCCOc4ccc(-c5nc6ccc(C(=O)O)cc6[nH]5)cc4)cc3)[nH]c2c1,46%,63.4%,91.5%,91.9%,109%,100%,92.8%,81.7%,-20.8% (active),8.79% (active)
COc1cc(/C=C/C(=O)c2c(C)n([O-])c3cc(C)c(C)cc3[n+]2=O)cc(OC)c1OC,72.7%,82.8%,67.6%,74.6%,35.4%,41.5%,33.6%,65.9%,23.1%,70.1%
CCn1c(SC)nnc1-c1cc2c([nH]c3ccccc32)c(-c2cccc(O)c2)n1,39.8%,51.3%,50.1%,18.3%,9.54% (active),-1.11% (active),5.8% (active),26.5%,1.6% (active),87.7%
CCCCCCCCCCCC(=O)OCCNC(=O)C[n+]1ccccc1,107%,98.7%,99.4%,102%,120%,68.7%,102%,104%,112%,105%
